KCNQ2 pot = KCNQ2 (rat) channel potentiation | AID 2239 | 0.54% of 310,000 active | CHO-K1 KCNQ2, FluxOR thallium flux fluorescence; active compounds read high | B-score at 10 µM;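 active means fluorescence ratio B-score at least 3 SD of library B-scores, with initial fluorescence B-score within 3 of them, cut at about 5.3 in these data; same plate scores as AID 2156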;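 further: B-score of peak minus minimum over baseline fluorescence ratio after K+ and Tl+ stimulus; positive B-score means potentiation of KCNQ2 with more thallium influx and brighter signal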
Target sequence (O88943 whole entry, looked up): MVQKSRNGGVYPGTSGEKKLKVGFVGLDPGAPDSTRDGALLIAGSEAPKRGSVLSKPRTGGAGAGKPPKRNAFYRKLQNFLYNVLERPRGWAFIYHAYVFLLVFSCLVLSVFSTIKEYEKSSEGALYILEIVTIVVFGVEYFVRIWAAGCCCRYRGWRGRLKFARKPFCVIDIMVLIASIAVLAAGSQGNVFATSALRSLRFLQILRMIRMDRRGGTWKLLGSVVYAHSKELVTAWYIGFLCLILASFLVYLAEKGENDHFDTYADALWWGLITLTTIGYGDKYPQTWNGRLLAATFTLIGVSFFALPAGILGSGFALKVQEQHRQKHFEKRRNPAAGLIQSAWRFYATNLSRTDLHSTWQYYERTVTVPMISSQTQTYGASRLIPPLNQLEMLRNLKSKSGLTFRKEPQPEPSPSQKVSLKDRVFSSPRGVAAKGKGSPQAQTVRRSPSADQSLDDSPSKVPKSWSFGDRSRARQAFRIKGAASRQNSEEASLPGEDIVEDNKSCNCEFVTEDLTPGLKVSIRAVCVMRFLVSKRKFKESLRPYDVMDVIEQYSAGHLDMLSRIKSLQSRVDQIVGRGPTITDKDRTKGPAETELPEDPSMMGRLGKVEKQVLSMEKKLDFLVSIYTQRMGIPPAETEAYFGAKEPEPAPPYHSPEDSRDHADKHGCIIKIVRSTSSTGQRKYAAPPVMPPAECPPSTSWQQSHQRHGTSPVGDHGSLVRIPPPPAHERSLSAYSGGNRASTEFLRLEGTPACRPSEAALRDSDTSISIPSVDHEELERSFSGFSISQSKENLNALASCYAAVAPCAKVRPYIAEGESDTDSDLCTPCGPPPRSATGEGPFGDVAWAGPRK
KCNQ2 block = KCNQ2 (rat) channel inhibition; 1.1% of 310,000 active; O88943; B-score at 10 µM; CHO-K1 KCNQ2, FluxOR thallium flux, 20 min; active compounds read low;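 active means fluorescence ratio B-score at most minus 3 library SDs, with starting brightness B-score within 2 library SDs, cut at about -5.5 in these data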
* marks the source's active call; other numbers are inactive results. This is a sample that favours compounds with a hit; in the whole collection about 1.6% have one here.

`C=CCOc1ccc(CNc2ccc(NC(=O)CCC)cc2)cc1OCC` gave KCNQ2 pot 1.72 and KCNQ2 block inactive.
For CCC(Sc1nc(C)cc(C)n1)C(=O)O (centres undefined) the results were KCNQ2 pot 6.18* and KCNQ2 block inactive.
For C=CCOc1c(Br)cc(CNc2ccc(NC(=O)C(C)C)c(OC)c2)cc1OCC the results were KCNQ2 pot 6.61* and KCNQ2 block inactive.
Screening CCCc1cc(C(=O)N2CCN(c3ccccc3C)CC2)cs1 returned KCNQ2 pot -5.69 and KCNQ2 block -5.69*.
COc1ccc(OCC(=O)NC(=S)N2CCCc3ccccc32)cc1 was read as KCNQ2 block inactive.
`CCN(CC)CCCNC(=O)c1cc2nc(-c3ccccc3)cc(C(F)(F)F)n2n1` gave KCNQ2 pot 1.03 and KCNQ2 block inactive.
O=[N+]([O-])c1cccc(/C=C/c2nc3ccc([N+](=O)[O-])cc3[nH]2)c1 was read as KCNQ2 pot -8.13 and KCNQ2 block -8.13*.
Screening O=C(NCc1ccc(F)cc1)c1c2c(nc3ccccc13)CCN(Cc1ccccc1)C2 returned KCNQ2 block inactive.
Screening Cc1cc(C)c(C)c(OCCNCc2ccccc2)c1 returned KCNQ2 block inactive.
`CC(=O)Nc1ccc(CN2CCCC(C(=O)c3cccc(C(F)(F)F)c3)C2)cc1` (centres undefined) gave KCNQ2 block inactive.
CC(C)N(Cc1nc(-c2ccc(Cl)cc2)no1)C(=O)C(c1ccccc1)c1ccccc1 was read as KCNQ2 pot -6.21 and KCNQ2 block -6.21*.
`CC(C)(C)n1nnnc1C(c1cccnc1)N(Cc1ccccc1)Cc1ccco1` (centres undefined) gave KCNQ2 block inactive.
For COc1ccc(Cn2nnnc2C(c2cc3cc(C)cc(C)c3[nH]c2=O)N2CCOCC2)cc1 (centres undefined) the results were KCNQ2 pot -6.66 and KCNQ2 block -6.66*.
Screening Cc1ccc(-c2cc(C(F)F)n3ncc(C(=O)N4CCN(c5ccccn5)CC4)c3n2)cc1 returned KCNQ2 pot -5.7 and KCNQ2 block -5.7*.
Screening COc1ccc(NC(=O)c2ccc3ncsc3c2)cc1 returned KCNQ2 pot 0.02 and KCNQ2 block inactive.
`COc1ccc(S(=O)(=O)N2CCCCC2)cc1NS(=O)(=O)c1cc(Cl)ccc1Cl` gave KCNQ2 pot 1.2 and KCNQ2 block inactive.
Screening O=C1CCCN1CCC12CC3CC(CC(C3)C1)C2 returned KCNQ2 block inactive.
`O=C(COc1ccc(Cl)cc1)NCCSCc1cccc(Cl)c1` gave KCNQ2 pot -7.45 and KCNQ2 block -7.45*.
`Cn1c(N)c(C(=O)c2ccc(Cl)cc2)c(=O)n(C)c1=O` gave KCNQ2 pot 1.14 and KCNQ2 block inactive.
`COc1cccc(/C=N/n2c(SC)nnc2-c2ccccc2)c1OC` gave KCNQ2 block inactive.
`CCOC(=O)N1CCN(CCC(=O)c2ccc(Cl)cc2)CC1` gave KCNQ2 pot -6.74 and KCNQ2 block -6.74*.
Screening CCCn1c(O)c(N=NC(=O)c2ccco2)c2ccccc21 returned KCNQ2 pot 11.4* and KCNQ2 block inactive.
For CC(=O)c1ccc(N2CCN(C(=S)Nc3ccc(Cl)c(Cl)c3)CC2)cc1 the results were KCNQ2 pot 0.07 and KCNQ2 block inactive.
For CC(C)(C)NC(=S)NC(=O)C12CC3CCC(CC(C3)C1)C2 the results were KCNQ2 block inactive.
Screening CO/N=C/C(=N\Nc1cc(OC)cc(OC)c1)C(=O)c1ccccc1 returned KCNQ2 pot -5.8 and KCNQ2 block -5.8*.
`CCOC(=O)C(O)C1CCc2c([nH]c3ccc(C)cc23)C1=O` (centres undefined) gave KCNQ2 pot 0.58 and KCNQ2 block inactive.
`CN(CC(O)COc1ccc(OCC(O)CN(C)C2CCCCC2)cc1)C1CCCCC1` (centres undefined) gave KCNQ2 pot 0.08 and KCNQ2 block inactive.
`CCOC(=O)C1=NN(C(=O)c2cccc(Br)c2)C(O)(C(C)(C)C)C1` (centres undefined) gave KCNQ2 pot 21.7* and KCNQ2 block inactive.
CCOC(=O)c1cc2c(=O)n3ccccc3nc2n(Cc2ccco2)c1=NC(=O)c1cccnc1 was read as KCNQ2 pot -7.1 and KCNQ2 block -7.1*.
COC(=O)c1nn(-c2ccccc2)nc1-c1nn(-c2ccccc2)nc1C(=O)OC was read as KCNQ2 block inactive.
Screening CC(C)CCNCC(O)CON=C1c2ccccc2-c2ccccc21 (centres undefined) returned KCNQ2 block inactive.
`CC(C)NCC(O)COc1cccc2ccccc12` (centres undefined) gave KCNQ2 block inactive.
For CNNC(=S)NC1CC2CC1C1C=CCC21 (centres undefined) the results were KCNQ2 block inactive.
`S=c1nc(-c2ccccc2)[nH]n1-c1ccccc1` gave KCNQ2 pot 18.3* and KCNQ2 block inactive.
Cc1cccc(C)c1-n1c(C)cc(/C=N\NC(=O)CC(=O)NC2CCCCC2)c1C was read as KCNQ2 pot 8.41* and KCNQ2 block inactive.
`CN(C)c1ccc(CNS(=O)(=O)c2ccc3c(c2)NC(=O)CS3)cc1` gave KCNQ2 block inactive.
Screening COc1ccc(/C=C2\SC(=S)N(CCC(=O)NCCCN3CCOCC3)C2=O)cc1 returned KCNQ2 pot 1.45 and KCNQ2 block inactive.
Screening COc1cc(CNCc2ccccn2)ccc1OCc1ccccc1Cl returned KCNQ2 pot 2.33 and KCNQ2 block inactive.
Screening Cc1cc(Nc2ccccc2)nc(NCc2ccccc2)n1 returned KCNQ2 pot -6.2 and KCNQ2 block -6.2*.
For O=S(=O)(c1ccc(NC(=S)N/N=C/c2ccc(O)c(O)c2)cc1)N1CCOCC1 the results were KCNQ2 block inactive.
Screening Cc1ccc2c(CN3CCCCC3C)cc(=O)oc2c1 (centres undefined) returned KCNQ2 pot 0.02 and KCNQ2 block inactive.
COc1ccc(-c2n[nH]c(C)c2-c2cnn(-c3ccccc3)c2)c(O)c1C was read as KCNQ2 block inactive.
For COc1ccc(C(=O)Nn2c(C)nc3ccccc3c2=O)c(OC)c1 the results were KCNQ2 block inactive.
c1cnc(-c2nnc3n2CCCCC3)cn1 was read as KCNQ2 pot 4.56 and KCNQ2 block inactive.
Fc1ccc(C(c2nnnn2C2CCCC2)N(Cc2ccco2)CC2CCCO2)cc1 (centres undefined) was read as KCNQ2 block inactive.
Nc1ccc2nc(N3CCOCC3)sc2c1 was read as KCNQ2 block inactive.
OC(COC(c1ccccc1)c1ccccc1)CN1CCOCC1 (centres undefined) was read as KCNQ2 pot 0.14 and KCNQ2 block inactive.
COc1ccccc1-c1cc(C(=O)N2CCCc3ccccc32)no1 was read as KCNQ2 pot -6.03 and KCNQ2 block -6.03*.
Screening CCOC(=O)CNC(=S)N(Cc1ccco1)Cc1ccccc1Cl returned KCNQ2 pot -6.49 and KCNQ2 block -6.49*.
CC1(C)CC(=O)C(C(c2ccc(F)cc2)C2C(=O)CC(C)(C)CC2=O)C(=O)C1 was read as KCNQ2 block inactive.
`CC(=O)N1CCC2(CC1)C(C#N)=C(N)Oc1n[nH]c(CSc3ccc(C)cc3)c12` gave KCNQ2 block inactive.
CCOc1cc(C)c(C(C)C)cc1S(=O)(=O)n1cnc(C)c1 was read as KCNQ2 pot 8.66* and KCNQ2 block inactive.
